Screening results deposited in PubChem by National Center for Advancing Translational Sciences (NCATS).
D2 ag-1: activates the human D2 dopamine receptor | DiscoveRx PathHunter D2 beta-arrestin, luminescence, 90 min; 100% = 57 uM dopamine signal | AID 624465 | activation, % (no concentration beside the values) | P14416 | 360,000 compounds, 0.084% hits; in the data active means activation above about 40%; inconclusive means between about 15% and that limit
Target sequence (P14416 whole entry, looked up): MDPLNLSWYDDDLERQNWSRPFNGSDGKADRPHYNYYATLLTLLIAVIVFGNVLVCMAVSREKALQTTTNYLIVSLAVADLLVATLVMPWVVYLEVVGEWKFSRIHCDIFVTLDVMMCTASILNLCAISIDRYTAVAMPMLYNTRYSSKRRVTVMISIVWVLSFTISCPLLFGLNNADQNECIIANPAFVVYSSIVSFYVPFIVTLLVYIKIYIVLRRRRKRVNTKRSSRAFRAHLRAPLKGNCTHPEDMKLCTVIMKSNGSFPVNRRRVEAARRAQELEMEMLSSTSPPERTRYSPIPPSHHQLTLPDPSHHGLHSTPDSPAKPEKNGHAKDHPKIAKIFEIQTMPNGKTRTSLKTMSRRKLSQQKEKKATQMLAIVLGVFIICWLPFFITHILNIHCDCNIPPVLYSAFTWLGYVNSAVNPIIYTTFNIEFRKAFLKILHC
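Agonist mode: compounds alone added to overnight-plated D2 PathHunter cells for 90 min at 37 C, with 57 uM final dopamine (EC100) defining full response. Beta-arrestin recruitment detected by chemiluminescent reagent, read after 1 h at ambient temperature.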
D2 PAM-1: positively modulates the human D2 dopamine receptor allosterically; P14416; HEK293 T-REx D2, calcium flux, EC20 dopamine potentiation; potentiation, % at 10 µM; 340,000 compounds, 0.34% hits;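 active means potentiation over 3 SD above the plate norm, cut at about 30% in these data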; further: 0% is about no effect
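Cells plated with tetracycline inducer and held overnight at 30 C; calcium dye loaded 30–90 min at room temperature; baseline taken, compound added and read 180 s; EC20 dopamine then added and read 180 s.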
D2 PAM-2: human D2 receptor positive allosteric modulation; potentiation, % (no concentration beside the values); 360,000 compounds, 0.23% hits; P14416; DiscoveRx D2 beta-arrestin cells, luminescence, 90 min; 100% = 57 uM dopamine signal; in the data active means potentiation above about 50%; inconclusive means mostly about 30% to 49%
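PathHunter beta-arrestin assay in DiscoveRx D2 cells. Compounds were added with an EC20 of dopamine (50 nM final) for 90 min at 37 deg C. Luminescence was read 1 h after detection reagent, with 57 uM dopamine as the EC100 control.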
D2 ag-2: activates the human D2 dopamine receptor; P14416; activation, % at 2 µM; 340,000 compounds, 0.53% hits; HEK293 T-REx D2 cells, calcium flux agonist mode;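 active means activation over 3 SD above normal in the single-dose calcium agonist read, cut at about 30% in these data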; further: 0% is about no effect
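Tetracycline-induced HEK293 T-REx cells with force-coupled D2 receptor, plated overnight at 30 C, loaded with no-wash calcium dye. After a 10 s baseline, compound was pin-added and calcium flux read kinetically for 180 s; calcium rises flagged agonists.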
D2 antagonist: antagonists of human D2 dopamine receptor. P14416. HEK293 TREx D2 cells, calcium flux, dopamine EC80. inhibition, % at 10 µM. 340,000 compounds, 2% hits. AID 485344; in the data active means inhibition above about 30%; inactive means below that, where a call was filed; further: 0% is about no effect
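Calcium flux kinetic readout in an inducible HEK293 TREx D2 line plated overnight at 30 C. After 180 s compound exposure, an EC80 dopamine challenge follows with another 180 s kinetic read to detect antagonism.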
D3 ag: activates human D3 dopamine receptor beta-arrestin recruitment | shares compounds with D2 ag-2 | DiscoveRx D3 beta-arrestin cells, luminescence, 90 min | Potency, µM (titrated, usually from 76.9 µM), for inactives: at the highest dose activation, actives largely listed as activators | 2,300 compounds, 4% hits | AID 720506;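 further: potency means the concentration at half of the fitted maximal effect; 100% = dopamine control response; nearly all actives have a fitted effect of over 70% in size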
D2 ag-3: D2 receptor agonism, beta-arrestin counterscreen; shares compounds with D2 ag-2; DiscoveRx PathHunter D2 beta-arrestin, luminescence, 90 min; response scale: percent relative to full dopamine signal; AID 720507; 2,300 compounds, 5.9% hits; Potency, µM (doses to about 76.9 µM), inactives show at the highest dose activation, usual class: activators; further: potency means the concentration at half of the fitted maximal effect; % of control where 0% means no effect; nearly all actives have a fitted effect of over 70% in size
An asterisk follows results filed as active; ? = inconclusive; . = no result shown; ! = not active in a repeat. An excerpt weighted towards active compounds, which were near 2.4% of everything screened. Unless noted, the call rests on the fitted dose curve; in most records, active means well fitted activation curve with a large enough effect; inconclusive means small, poorly fitted or top-dose-only effect; inactive means flat fitted curve, though single readings scatter.

SMILES	D2 ag-1	D2 PAM-1	D2 PAM-2	D2 ag-2	D2 antagonist	D3 ag	D2 ag-3
COc1ccccc1C1(O)CCN(CC(=O)Nc2nc(-c3ccccc3)cs2)CC1	2	-16	-14	32*	-3	1%	20%
CC(=O)Nc1ccc(NC(=O)CSc2ccccn2)cc1	-1	5	-10	-1	1	.	.
CN(Cc1ccccc1)C(=O)c1[nH]cnc1C(=O)NCCCCCNC(=O)OC(C)(C)C	-2	7	-18	-1	-8	-5%	4%
Fc1ccc(CN2CCN(c3ncccn3)CC2)cc1	47*	-19	25	79*	84*	-5%	?
Cc1ccc(Nc2nc(N)nc(CN3CCN(C)CC3)n2)cc1	-1	-8	-17	0	18	.	.
O=C(Nc1ccccc1)c1ccc2nc(-c3ccco3)c(-c3ccco3)nc2c1	7	25	?	-2	1	.	.
C/C(=N\NC(=O)c1ccc(-c2ccccc2)cc1)C1C(=O)c2ccccc2C1=O	4	-14	1	32*	84*	2%	-1%
COc1ccc(Oc2cc(C)c3ccccc3n2)cc1	?	-19	?	44*	45*	?	?
CCC(NC(C)C)C(O)c1ccc(O)c(O)c1 (stereo not drawn)	-1	8	0	13	24	?	12%
COCCN(C(=O)C1CCN(C(=O)c2ccccc2C)CC1)c1c(N)n(CC(C)C)c(=O)[nH]c1=O	0	5	-4	0	-6	-1%	-2%
COC(=O)CN1C(=O)CSc2ccc(S(=O)(=O)Nc3ccc(C)c(Cl)c3)cc21	.	-2	.	0	.	.	.
COC(=O)NCC(c1ccc2c(c1)OCO2)N1CCN(c2ccccc2)CC1 (stereo not drawn)	1	2	-19	7	-16	.	.
Cc1cc(N2CCN(c3ccccc3)CC2)n2ncnc2n1	-2	6	-2	0	-7	.	.
O=C(c1cccs1)N1CCN(CCc2ccccc2)CC1	6	-13	-14	43*	42*	15%	15%
CC(=O)Cn1c(CN2CCCCC2)nc2ccccc2c1=O	-4	-29	-4	1	4	.	.
COc1ccc(NC(=O)C2CCCN(c3c4c(nc5ncnn35)CCC4)C2)cc1 (stereo not drawn)	-2	9	-5	0	-7	.	.
Cc1ccc(C(=O)CCC(=O)NNC(=O)c2ccccc2O)cc1	-2	10	-1	0	10	-5%	-2%
COc1ccc(C(=O)NNC(=O)c2ccc(F)c(S(=O)(=O)N3CCOCC3)c2)cc1	-1	.	-28	.	.	.	.
CC1Cc2nc(SCC(=O)N3CCc4ccccc43)n(C)c(=O)c2S1 (stereo not drawn)	0	-6	4	2	7	.	.
COCc1cc(=O)n2c([nH]c3ccccc32)c1C#N	1	10	-1	0	37*	22%	6%
O=C(CN1CCN(c2ncccn2)CC1)Nc1ccccc1-n1cccc1	5	-12	-12	38*	-21	1%	16%
COc1ccc(-c2nn(-c3ccccc3)cc2C(=O)Nc2ccc(C(=O)O)cc2)cc1	4	2	7	0	7	.	.
COc1ccc(CN2C3CCCC2CC(NC(=O)Nc2ccccc2C)C3)cc1 (stereo not drawn)	-1	.	-20	.	.	.	.
O=C(Nc1ccccc1)c1ccc2snnc2c1	-5	-4	-2	-1	-4	.	.
O=C(CN1CCN(c2ncccn2)CC1)NCc1ccc2c(c1)OCO2	?	-23	1	56*	37*	2%	19%
SMILES	D2 ag-1	D2 PAM-1	D2 PAM-2	D2 ag-2	D2 antagonist	D3 ag	D2 ag-3
O=c1ccn(CCc2c[nH]c3ccccc23)c2c1CCCC2	2	-19	3	43*	19	-5%	-1%
COc1cc(C(=O)OC(C)CN2CCN(C)CC2)cc(OC)c1OC (stereo not drawn)	-2	1	-10	0	-3	.	.
COCCCN1C(=O)c2ccc(C(=O)Nc3cccc(OC)c3)cc2C1=O	-1	0	-2	0	13	.	.
Cc1coc2c1c(C)cc1oc(=O)c(CC(=O)NCC(=O)O)c(C)c12	2	-11	-5	2	8	.	.
Cc1cccc(N(Cc2ccccc2)C(=O)c2ccc(F)c(S(=O)(=O)N3CCOCC3)c2)c1	8	-2	-16	0	0	.	.
COc1cc(/C=C/c2nc(C#N)c(NC3CCCCC3)o2)cc(OC)c1OC	.	3	.	-1	.	.	.
Cc1ccc(S(=O)(=O)CCC(=O)OCC(=O)NNC(=O)c2ccc([N+](=O)[O-])cc2)cc1	-3	2	-6	1	12	.	.
O=C(Cn1cnc2ccccc2c1=O)N1CCN(Cc2ccc3c(c2)OCO3)CC1	?	-13	-4	50*	55*	16%	?
Cn1cnc(C(=O)N2CCN(c3ccccc3)CC2)c1C(=O)N1CCN(c2ccccc2)CC1	-2	5	-5	1	-3	0%	-2%
COc1ccc(CN2CCN(c3ccccn3)CC2)cc1OCc1ccccc1	?	-21	10	72*	87*	-1%	?
Cc1cccc(CC(=O)Nc2cccnc2)c1	0	1	-19	30	2	-11%	2%
O=C(COc1ccccc1)Nc1nnc(S(=O)(=O)N2CCCCCC2)s1	-1	-27	1	50*!	-10	-1%	-1%
COc1ccc(CC(=O)NC(C)(C)CC(C)=O)cc1OC	-2	5	0	0	-11	.	.
c1ccc(CCN=C2CCCc3c2[nH]c2ccccc32)cc1	13	-23	8	77*	58*	?	?
COc1cccc(-n2c(-c3ccco3)nc3c(cnn3-c3ccc(C)cc3)c2=O)c1	.	-2	.	-1	.	.	.
FC(F)(F)c1cccc(NC(=S)N2CCN(c3ccccn3)CC2)c1	-5	-12	-7	24	2	4%	4%
Cc1ccc(NC(=O)CSCC(=O)Nc2ccccc2C(=O)NC2CC2)cc1	-2	4	11	0	-2	.	.
O=C(c1ccnc(Cl)c1)N1CCCC(N2CCN(c3ccccc3F)CC2)C1 (stereo not drawn)	3	-6	0	24	25	19%	19%
